Assay outcomes deposited in PubChem BioAssay by several laboratories.
A selection: hits, their analogues and other compounds. The true share with any hit is near 1.7%.
CTSL1 counter = Fasciola hepatica cathepsin L1 inhibitors, primary screen, counter-screen for PFM18AAP inhibitor project, biochemical, QFRET, fluorogenic peptide substrate. inhibition, % at 5.96 µM. recombinant F. hepatica cathepsin L1, Z-Leu-Arg-MCA fluorescence. 300,000 tested, 0.49% active. AID 1906, 2009;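 active means inhibition above the mean of all tested compounds plus 3 SD, set per screening campaign, cut at about 17% in these data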;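 further: 0% = plate median of test compound wells and 100% = 1 µM Z-Phe-Ala-diazomethylketone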
LANA-H2A inh = blockers of LANA interaction with H2A/H2B – biochemical, FP readout, HTS, primary screen; 320,000 tested, 0.6% active; Protein LANA1 (Human herpesvirus 8 type P (isolate GK18)), Q9QR71; inhibition, % (no concentration beside the values); cell-free LANA-H2A/H2B peptide, fluorescence polarization; in the data active means inhibition mostly above about 10%, no sharp cut-off; inactive means mostly below about 6.7%
HDAC3 inhib = HDAC3 deacetylase inhibitors, primary screen, biochemical, fluorescence, cell-free homogeneous. recombinant HDAC3, fluorogenic peptide/trypsin coupled. inhibition, % at 8.3 µM. 320,000 tested, 0.15% active. AID 2718, 2010; in the data active means inhibition above about 26%, passing the limit was not always enough
Target sequence (O15379 whole entry, looked up): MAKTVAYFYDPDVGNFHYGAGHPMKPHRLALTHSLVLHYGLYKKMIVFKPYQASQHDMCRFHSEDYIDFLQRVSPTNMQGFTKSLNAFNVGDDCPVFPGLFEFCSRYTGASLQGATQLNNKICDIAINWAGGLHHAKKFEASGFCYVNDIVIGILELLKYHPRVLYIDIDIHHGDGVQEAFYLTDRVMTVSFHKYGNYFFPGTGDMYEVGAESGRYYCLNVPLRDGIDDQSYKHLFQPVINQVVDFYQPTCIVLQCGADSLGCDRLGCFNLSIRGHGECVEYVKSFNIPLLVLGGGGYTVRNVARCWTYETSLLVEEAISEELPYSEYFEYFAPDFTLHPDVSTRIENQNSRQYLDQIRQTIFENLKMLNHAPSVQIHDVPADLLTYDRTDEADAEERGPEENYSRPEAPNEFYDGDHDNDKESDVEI
HTR2A ag = mouse Htr2a agonists via beta-arrestin recruitment, primary screen, cell-based, luminescence. 5-hydroxytryptamine receptor 2A (Mus musculus), P35363. CHO-K1 mHTR2A beta-arrestin complementation; percent of 30 µM serotonin response. activation, % at 7.6 µM. 360,000 tested, 0.66% active;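 active means activation above a run cutoff, the mean activation of all tested compounds plus 3 SD, cut at about 14% in these data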;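 further: 0% = plate median of compound wells and 100% = 30 µM serotonin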
MOR ag counter = OPRM1 agonists via beta-arrestin recruitment, confirmation, counter-screen for mouse HTR2A agonist project, cell-based, luminescence, single concentration | U2OS OPRM1 beta-arrestin PathHunter; DMSO 0%, DAMGO 9.3 µM 100% | 2,300 tested, 5.3% active | activation, % at 9.3 µM | shares compounds with HTR2A ag | AID 624380, 2012;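 active means mean activation above the mean of DMSO-only wells plus 3 SD, cut at about 0.5% in these data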
m5-HT2A ag conf = mouse HTR2A agonists, beta-arrestin recruitment, confirmation, cell-based, luminescence, CHO-K1 PathHunter, triplicate; AID 624381, 2012; activation, % at 7.6 µM; shares compounds with HTR2A ag; 2,300 tested, 19% active; DMSO 0%, 30 µM serotonin 100%;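 active means mean activation across triplicates above the hit threshold derived in the original primary screen, cut at about 15% in these data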
Starred values were filed as active, the others as inactive; / = no result shown.

SMILES | CTSL1 counter | LANA-H2A inh | HDAC3 inhib | HTR2A ag | MOR ag counter | m5-HT2A ag conf
COc1ccc2[nH]c(C)c(CCNC(=S)Nc3ccccc3C)c2c1 | 1.4 | -0.9 | 3.8 | 16.5* | -0.5 | -3.6
CC(=O)N1CC=C2C(C#N)=C(N)C(C#N)(C#N)[C@H](c3ccoc3)[C@H]2C1 | 0.7 | -0.9 | 0.2 | 6.2 | / | /
Cc1ccc(NC(=O)C2CC(=O)n3c(nc4ccccc43)N2)cc1Cl (configuration not stated) | -2.3 | -1.0 | -8.3 | -2.0 | / | /
COc1ccc(CC(=O)NCC(C)(C)N2CCOCC2)cc1 | -2.7 | -8.4 | 0.1 | -7.2 | / | /
Cc1ccnc(NC(=O)c2cccc(NC(=O)CC3SC(N4CCCCC4)=NC3=O)c2)c1 (configuration not stated) | / | 5.6 | 2.9 | 14.7* | -0.3 | -0.9
Cc1[nH]n(C(C)(C)C)c(=O)c1Sc1ccc(Cl)cc1 | 8.1 | 0.8 | 4.6 | 15.1* | -0.1 | 18.4*
O=C(NC1CCCCC1)C(c1ccncc1)n1c(=O)c(-c2cc3ccccc3[nH]2)nc2ccccc21 (configuration not stated) | / | / | / | 15.9* | 0.1 | 5.3
C[C@H](CO)N1C[C@H](C)[C@@H](CN(C)CC2CC2)Oc2c(NC(=O)Cc3ccccc3)cccc2C1=O | / | 1.0 | -2.2 | 16.3* | -0.3 | -2.2
COc1ccccc1N(CC(=O)NC1CCCCC1)C(=O)CNC(=O)c1cccs1 | -6.6 | -14.1 | -2.1 | 1.7 | / | /
CC(C)CN(Cc1cc(=O)oc2cc(-c3ccccc3)c(O)cc12)CC(C)C | -4.3 | -7.2 | -0.8 | 16.1* | 2.3* | 22.3*
O=C(c1ccc(Br)o1)N1CCN(Cc2ccc3c(c2)OCO3)CC1 | -0.7 | 0.3 | 5.7 | 16.7* | 0.8* | 19.6*
COc1cccc(CN2CC(C(=O)NCc3ccc(C)o3)CCC2=O)c1 (configuration not stated) | / | / | / | 0.7 | / | /
COc1cccc(CNC(=O)CN2C(=O)COc3ccc(S(=O)(=O)N4CCCCC4)cc32)c1 | -6.0 | -3.3 | 3.7 | 16.1* | -0.8 | -4.9
O=C1Nc2ccccc2-n2nnnc2C1N1CCN(C(=O)c2ccco2)CC1 (configuration not stated) | / | / | / | 20.1* | -0.7 | -5.5
COc1ccc(C(=O)n2ncc(C#N)c2N)cc1 | / | / | / | 2.0 | / | /
CC(C)(C)n1nnnc1C(C1CC1)N1CCN(C/C=C/c2ccccc2)CC1 (configuration not stated) | / | / | / | 19.9* | -0.5 | 34.8*
CN(C(=O)COC(=O)c1ccc(Br)c(S(=O)(=O)N2CCOCC2)c1)C1CCCCC1 | / | 0.4 | 5.3 | -4.0 | / | /
Cc1cc(NC(=O)c2cc([N+](=O)[O-])ccc2Cl)no1 | 0.5 | -0.8 | 5.1 | 17.2* | -0.3 | -2.2
CCOc1ccc(N2C(=O)CC(N(CCc3ccc(OC)cc3)C(=O)/C=C/C(=O)O)C2=O)cc1 (configuration not stated) | -2.4 | -4.6 | -2.5 | 16.8* | -0.6 | -3.7
COc1ccc(OC)c(/C=C/C(=O)OCC(=O)NC2CCCCCCC2)c1 | / | -3.8 | -4.3 | 15.7* | -0.7 | -5.8
Cc1nn(C)c(Cl)c1CN1CCC(CO)(CCOc2ccccc2)CC1 | 3.4 | 1.5 | 3.4 | -1.2 | / | /
CCc1nnc(NS(=O)(=O)c2ccc(NC(=O)CCC(=O)O)cc2)s1 | -6.8 | 6.4 | -3.3 | 15.2* | -0.6 | -4.1
O=C(O)c1cc(-c2ccc(Cl)cc2)n(-c2ccc(F)cc2)n1 | -3.1 | -0.3 | 3.5 | 8.0 | / | /
Cc1cccc(C)c1-n1nnnc1C(C1CC1)N1CCN(C/C=C/c2ccccc2)CC1 (configuration not stated) | / | / | / | 29.7* | 0.1 | 57.2*
